Screening data: PubChem, several laboratories
Anthrax LF inh2: Bacillus anthracis LF protease inhibitors, primary screen, biochemical, multiplex microsphere, MLPCN library; multiplex microsphere protease cleavage assay; inhibition, % at 10 µM; 360,000 compounds, 0.12% hits; AID 588501, 2011
BoNT-A LC inh2: BoNT/A light chain protease inhibitors, primary screen, biochemical, flow cytometry, MLPCN library; AID 588499, 2011; inhibition, % at 10 µM; multiplex microsphere protease substrate cleavage; Botulinum neurotoxin type A light chain protease (Clostridium botulinum A str. ATCC 3502); 360,000 compounds, 0.17% hits
MazEF act: activators of E. coli MazEF toxin-antitoxin RNase, primary screen, biochemical, fluorescence, uHTS; 350,000 compounds, 0.32% hits; activation, % at 20 µM; AID 504720, 2011; FAM/BHQ RNA-DNA oligo cleavage fluorescence, 5 h; in the data active = activation above about 50%
Target sequence (P0AE70 whole entry, looked up): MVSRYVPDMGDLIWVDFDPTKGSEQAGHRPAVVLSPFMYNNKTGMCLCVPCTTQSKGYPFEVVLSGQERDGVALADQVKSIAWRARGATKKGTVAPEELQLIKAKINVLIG
BoNT-F LC inh: BoNT/F light chain protease inhibitors, primary screen, biochemical, flow cytometry, MLPCN library; 360,000 compounds, 0.22% hits; Multiplex microsphere protease cleavage assay; AID 588497, 2011; Botulinum neurotoxin type F light chain protease (Clostridium botulinum); inhibition, % at 10 µM; in the data active = inhibition above about 35%, passing the limit was not always enough; inconclusive = no clear call, values can overlap the other calls
Autofluor counter: compound fluorescence in toxin protease inhibitor counterscreen | compound autofluorescence counterscreen, microsphere flow cytometry; hits give high values | AID 624483 | 360,000 compounds, 3.1% hits | fluorescence intensity (no concentration beside the values); in the data active = fluorescence intensity above about 16000; inconclusive = no clear call, values can overlap the other calls
BoNTA LC inh 1: BoNT/A light chain protease inhibitors, confirmation, biochemical, flow cytometry, cherry pick 1; shares compounds with BoNT-F LC inh; multiplex microsphere protease assay; inhibition, % at 10 µM; 720 compounds, 3% hits; AID 602139, 2011; in the data active = inhibition above about 32%
BoNT-F LC CP1: BoNT/F light chain protease inhibitors, confirmation, biochemical, flow cytometry, cherry pick 1 | multiplex microsphere protease cleavage assay | inhibition, % at 10 µM | AID 602140, 2011 | shares compounds with BoNT-F LC inh | 720 tested, under 10 active; call rule not given here
Anthrax LF CP1: Bacillus anthracis LF protease inhibitors, confirmation, biochemical, multiplex microsphere, cherry pick 1; inhibition, % at 10 µM; 720 tested, under 10 active; multiplex microsphere protease cleavage assay; shares compounds with BoNT-F LC inh; call rule not given here
Of the large screens only hits and unclear results are named; the others gave an inactive call (follow-up assays come after a bar, where shown). This is a sample that favours compounds with a hit; in the whole collection about 3.6% have one here. Cut-off read from the data, not from the text of the source, unless noted: active = inhibition above about 30%; inconclusive = no clear call, values can overlap the other calls; inactive = below that.

CCOC(=O)/C(C#N)=C/c1ccc(SC)cc1	none
CC(C)C[C@@H]1Cc2[nH]c(=S)[nH]c(=O)c2[C@H](CCc2ccccc2)O1	none (no result: MazEF act)
O=C(O)c1ccc(CNC(=O)C23CC4CC(CC(C4)C2)C3)cc1	BoNT-F LC inh 98 | BoNTA LC inh 1 inactive | BoNT-F LC CP1 inactive | Anthrax LF CP1 inactive
S=c1nc(Cc2ccccc2)[nH]c2ccccc12	BoNT-F LC inh 51.2 | BoNTA LC inh 1 inactive | BoNT-F LC CP1 inactive | Anthrax LF CP1 inactive
O=C(O)c1ccc(NS(=O)(=O)c2cccc(C(=O)Nc3cccc(C(=O)O)c3)c2)cc1	none | BoNTA LC inh 1 inactive | BoNT-F LC CP1 inactive | Anthrax LF CP1 inactive
CCOc1ccc(NC(=O)CCC(=O)N/N=C2\CCCc3ccccc32)cc1	none
Cc1ccc(OCc2cc(C(=O)NCC(C)(C)N3CCOCC3)no2)cc1C	Autofluor counter inconclusive
COc1cccc(C(C)(O)c2nc(-c3ccoc3)cs2)c1 (centres undefined)	none (no result: MazEF act)
CCCn1cnc2cc(NCc3ccccn3)ccc21	none
CCCOc1ccc(-c2nc(C#N)c(NCCCn3ccnc3)o2)cc1	BoNT-A LC inh2 58.2, BoNT-F LC inh 57.7, Autofluor counter inconclusive | BoNTA LC inh 1 inactive | BoNT-F LC CP1 inactive | Anthrax LF CP1 inactive
COc1ccc(NC(=O)COC(=O)CNC(=O)C2CCCCC2)cc1OC	none
NC(=O)c1nsc(C(=O)N(CC(=O)NC2CCCCC2)c2ccc(Cl)cc2)c1N	none
Cc1nnc(N(C(=O)c2cnccn2)c2ccccc2)s1	none | BoNTA LC inh 1 inactive | BoNT-F LC CP1 inactive | Anthrax LF CP1 inactive
CCOC(=O)C1CCN(C(=O)c2ccc3nc(-c4ccc(OC)cc4)c(-c4ccc(OC)cc4)nc3c2)CC1	BoNT-A LC inh2 30 | BoNTA LC inh 1 inactive | BoNT-F LC CP1 inactive | Anthrax LF CP1 inactive
O=C(Nc1nnc([C@@H]2C[C@H](O)[C@@H](CO)O2)s1)c1cccc(OC(F)(F)F)c1	none (no result: MazEF act)
CCCOC1CCCN(Cc2nc(-c3cnccn3)no2)C1 (centres undefined)	BoNT-F LC inh 35 | BoNTA LC inh 1 inactive | BoNT-F LC CP1 inactive | Anthrax LF CP1 inactive
COc1ccc(Cn2c(=O)[nH]c3cc(OC)c(OC)cc3c2=O)cc1	BoNT-F LC inh 36 | BoNTA LC inh 1 inactive | BoNT-F LC CP1 inactive | Anthrax LF CP1 inactive
c1ccc(-c2cnn3c(-c4ccccc4)c(-c4ccccc4)nc3n2)cc1	BoNT-A LC inh2 37, MazEF act active | BoNTA LC inh 1 inactive | BoNT-F LC CP1 inactive | Anthrax LF CP1 inactive
COc1ccccc1Cn1c(=S)[nH]c2ccc(Br)cc2c1=O	Anthrax LF inh2 31 | BoNTA LC inh 1 inactive | BoNT-F LC CP1 inactive | Anthrax LF CP1 inactive
O=C(CC(=O)Nc1ccccc1F)Nc1ccccc1F	Anthrax LF inh2 41.5 | BoNTA LC inh 1 inactive | BoNT-F LC CP1 inactive | Anthrax LF CP1 inactive
Cc1nc2nc(Cc3ccccc3)[nH]n2c(=O)c1Cl	none | BoNTA LC inh 1 inactive | BoNT-F LC CP1 inactive | Anthrax LF CP1 inactive
CCS(=O)(=O)c1nc(S(=O)(=O)c2ccc(Cl)cc2)c(NCCCN2CCOCC2)s1	none
Cc1cccc(C(=O)Nc2cccc(S(=O)(=O)NCc3ccco3)c2)c1	none
CC(=O)N1N=C(c2ccccc2)CC1c1cccc([N+](=O)[O-])c1 (centres undefined)	BoNT-F LC inh 41.9 | BoNTA LC inh 1 inactive | BoNT-F LC CP1 inactive | Anthrax LF CP1 inactive
Cc1ccc2c(c1)CO[C@]21O[C@H](CCO)C[C@H](O)[C@H]1O	none
Cc1ccccc1NC(=O)c1cccc(S(=O)(=O)Nc2cccc(C(=O)O)c2)c1	BoNT-F LC inh inconclusive | BoNTA LC inh 1 inactive | BoNT-F LC CP1 inactive | Anthrax LF CP1 inactive
Cc1ccccc1OCCN1CCCC1	BoNT-F LC inh inconclusive
CC1(C)OC(=O)NC1c1ccccc1 (centres undefined)	none
CN1CCC(n2nccc2N)CC1	none
Cc1nn(-c2nnc(NC3CCCCC3)nn2)c(C)c1Br	BoNT-A LC inh2 35 | BoNTA LC inh 1 inactive | BoNT-F LC CP1 inactive | Anthrax LF CP1 inactive
CCCNC(=O)c1ccccc1NC(=O)c1ccccc1N(C)S(=O)(=O)c1ccc(C)cc1	BoNT-F LC inh 38 | BoNTA LC inh 1 inactive | BoNT-F LC CP1 inactive | Anthrax LF CP1 inactive
CC1CCC(NC(=O)CCN2C(=O)C3CC=CCC3C2=O)CC1 (centres undefined)	none (no result: Anthrax LF inh2, BoNT-A LC inh2, BoNT-F LC inh, Autofluor counter)
COc1ccc(N2C(=O)C3CCCN3C2c2ccccc2)cc1Cl (centres undefined)	BoNT-F LC inh 53 | BoNTA LC inh 1 inactive | BoNT-F LC CP1 inactive | Anthrax LF CP1 inactive
CC(C)c1ccc(OCC(=O)Nc2ccncc2)cc1	BoNT-F LC inh 43 | BoNTA LC inh 1 inactive | BoNT-F LC CP1 inactive | Anthrax LF CP1 inactive
O=C(Nc1nnc([C@@H]2C[C@H](O)[C@@H](CO)O2)s1)c1cccc2ccccc12	none (no result: MazEF act)
O=C(CCSc1ccccn1)Nc1ccc(Br)cc1	BoNT-F LC inh 47 | BoNTA LC inh 1 inactive | BoNT-F LC CP1 inactive | Anthrax LF CP1 inactive
COc1cc(NC(=O)CCn2c(=O)[nH]c3ccsc3c2=O)cc(OC)c1	BoNT-F LC inh 41 | BoNTA LC inh 1 inactive | BoNT-F LC CP1 inactive | Anthrax LF CP1 inactive
COc1ccc(CNC(=O)CN2C(=O)COc3ccc(S(=O)(=O)N4CCCC4)cc32)cc1	BoNT-A LC inh2 53 | BoNTA LC inh 1 inactive | BoNT-F LC CP1 inactive | Anthrax LF CP1 inactive
COc1ccc(C(=O)Nc2ccc3oc(-c4cccc(F)c4)nc3c2)cc1OC	none
C=CCSc1nc(-c2ccc3c(c2)OCO3)cc(C(F)(F)F)c1C#N	BoNT-A LC inh2 31 | BoNTA LC inh 1 inactive | BoNT-F LC CP1 inactive | Anthrax LF CP1 inactive
O=c1c2c(-c3ccccc3)csc2nc2c3ccccc3c(NCCN3CCOCC3)nn12	BoNT-A LC inh2 32.5 | BoNTA LC inh 1 inactive | BoNT-F LC CP1 inactive | Anthrax LF CP1 inactive
Cc1ccc(-c2csc(NC(=O)c3ccccc3F)c2C(=O)O)cc1	BoNT-F LC inh 35.0 | BoNTA LC inh 1 inactive | BoNT-F LC CP1 inactive | Anthrax LF CP1 inactive
Cc1cccc2cc(CN(Cc3cccs3)Cc3nnnn3Cc3ccccc3)c(=O)[nH]c12	none
COc1ccc2nc(NC(=O)CSC(C)C(=O)Nc3cc(C)on3)sc2c1 (centres undefined)	Anthrax LF inh2 inconclusive, BoNT-A LC inh2 84.8, BoNT-F LC inh inconclusive | BoNTA LC inh 1 inactive | BoNT-F LC CP1 inactive | Anthrax LF CP1 inactive
